Source: PubChem (several laboratories)
PAFAH1B2 FP inh: PAFAH1B2 enzyme inhibitors, primary screen, biochemical, fluorescence polarization, human; Platelet-activating factor acetylhydrolase IB subunit alpha2 (Homo sapiens), P68402; recombinant PAFAH1B2, FP-rhodamine activity probe; inhibition, % at 3.39 µM; 340,000 compounds, 1.2% hits; AID 492953, 2010;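 active means inhibition above the mean of all tested compounds plus 3 SD, cut at about 24% in these data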
pPAFAH FP inh: pPAFAH enzyme inhibitors, primary screen, biochemical, fluorescence polarization, human | Platelet-activating factor acetylhydrolase (Homo sapiens), Q13093 | recombinant pPAFAH, FP-rhodamine probe fluorescence polarization | inhibition, % at 3.39 µM | 330,000 compounds, 1.5% hits | AID 463082, 2010;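 active means inhibition above the mean inhibition across the screen plus 3 SD, cut at about 25% in these data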;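 further: inhibitors block binding of the rhodamine activity-based probe so polarization drops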
Target sequence (Q13093 whole entry, looked up): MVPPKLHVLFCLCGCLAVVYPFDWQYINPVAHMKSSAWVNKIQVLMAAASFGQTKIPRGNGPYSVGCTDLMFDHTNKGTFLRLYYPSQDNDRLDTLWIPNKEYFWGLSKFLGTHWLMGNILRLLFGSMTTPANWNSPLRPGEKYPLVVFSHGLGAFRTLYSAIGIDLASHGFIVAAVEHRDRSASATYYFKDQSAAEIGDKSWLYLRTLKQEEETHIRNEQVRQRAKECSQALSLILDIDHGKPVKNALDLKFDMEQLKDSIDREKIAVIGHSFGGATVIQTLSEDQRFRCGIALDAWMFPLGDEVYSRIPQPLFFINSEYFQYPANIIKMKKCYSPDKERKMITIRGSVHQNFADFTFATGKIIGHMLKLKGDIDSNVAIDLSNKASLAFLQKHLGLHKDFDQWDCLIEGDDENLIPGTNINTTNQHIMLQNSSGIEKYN
DSG3 Ab inh: inhibitors of pemphigus antibody binding to DSG3, primary screen, biochemical, bead-based, flow cytometry, scFv-GFP; DSG3-coupled beads, scFv-anti-DSG3-GFP binding; hits give low values; 310,000 compounds, 0.48% hits; binding (percent of control), % at 10 µM;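 active means binding more than 3 SD below its plate's average and above zero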;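 further: hits lower antibody fragment binding to DSG3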
PAFAH1B3 FP inh: PAFAH1B3 enzyme inhibitors, primary screen, biochemical, fluorescence polarization, human; Platelet-activating factor acetylhydrolase IB subunit alpha1 (Homo sapiens), Q15102; recombinant PAFAH1B3, FP-rhodamine probe; inhibition, % at 3.39 µM; 340,000 compounds, 0.28% hits; AID 492972, 2010;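 active means inhibition above the screen-wide average of all tested compounds plus 3 SD, cut at about 25% in these data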
PAFAH2 inh: PAFAH2 enzyme inhibitors, primary screen, biochemical, fluorescence polarization, human. Platelet-activating factor acetylhydrolase 2, cytoplasmic (Homo sapiens), Q99487. recombinant PAFAH2, FP-rhodamine activity probe. inhibition, % at 3.39 µM. 340,000 compounds, 0.99% hits. AID 492956, 2010;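 active means inhibition above the mean over all tested compounds plus 3 SD, cut at about 30% in these data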;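 further: inhibitors block probe labeling of enzyme so polarization drops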
PfM18AAP inh: PfM18AAP inhibitors, malaria aminopeptidase, primary screen, biochemical, QFRET, recombinant enzyme | H-Glu-NHMec fluorogenic cleavage | inhibition, % at 7.35 µM | 290,000 compounds, 1.2% hits;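 active means inhibition above the campaign mean inhibition over all tested compounds plus 3 SD, cut at about 28% in these data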
pPAFAH FP conf: pPAFAH (PLA2G7) enzyme inhibitors, confirmation, biochemical, fluorescence polarization, human; shares compounds with pPAFAH FP inh; recombinant pPAFAH, FP-Rh probe fluorescence polarization; inhibition, % at 3.39 µM; 2,300 compounds, 72% hits; AID 463230, 2010;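 active means mean inhibition of the triplicate above the hit cutoff set for the earlier primary screen, cut at about 25% in these data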
Numbers stand for hits. Hits are enriched below; roughly 3.8% of the tested compounds scored in any of these assays.

How did COc1ccccc1/C=C/c1ccc2cccc(O)c2n1 do in these assays?
PAFAH1B2 FP inh: inactive; pPAFAH FP inh: 42; DSG3 Ab inh: inactive; PAFAH1B3 FP inh: inactive; PAFAH2 inh: inactive; PfM18AAP inh: inactive; pPAFAH FP conf: inactive

Results for O=C(Nc1cccc(S(=O)(=O)N2CCCCC2)c1)c1ccc(N2CCCC2=O)cc1 ?
PAFAH1B2 FP inh: inactive; pPAFAH FP inh: inactive; DSG3 Ab inh: inactive; PAFAH1B3 FP inh: inactive; PAFAH2 inh: inactive

How did COc1cc(OC)cc(-c2c(-c3cccs3)c3cc(-c4ccc(OCc5ccccc5)cc4)ccc3n2C)c1 do in these assays?
PAFAH1B2 FP inh: inactive; pPAFAH FP inh: 45; PAFAH1B3 FP inh: inactive; PAFAH2 inh: inactive; pPAFAH FP conf: inactive

How did CC(C)(C)S(=O)(=O)/C(C#N)=N/Nc1ccc(Cl)cc1 do in these assays?
PAFAH1B2 FP inh: inactive; pPAFAH FP inh: 35; DSG3 Ab inh: inactive; PAFAH1B3 FP inh: inactive; PAFAH2 inh: inactive; PfM18AAP inh: inactive; pPAFAH FP conf: 37

What do the screens show for `O=C(O)c1cccc2c(-c3ccccc3)c(-c3ccccc3)[nH]c12`?
PAFAH1B2 FP inh: 48; pPAFAH FP inh: 52; DSG3 Ab inh: inactive; PAFAH1B3 FP inh: inactive; PAFAH2 inh: inactive; PfM18AAP inh: inactive; pPAFAH FP conf: 46

Results for OC(CNCC1CCCO1)Cn1c2ccc(Cl)cc2c2cc(Cl)ccc21 (configuration not stated) ?
PAFAH1B2 FP inh: inactive; pPAFAH FP inh: 41.0; DSG3 Ab inh: inactive; PAFAH1B3 FP inh: inactive; PAFAH2 inh: inactive; PfM18AAP inh: inactive; pPAFAH FP conf: 33.6

Results for C/C(CC(=O)N1CCN(C=O)CC1)=N\NC(=O)c1cc2ccccc2cc1O ?
PAFAH1B2 FP inh: inactive; pPAFAH FP inh: 54; DSG3 Ab inh: inactive; PAFAH1B3 FP inh: inactive; PAFAH2 inh: inactive; PfM18AAP inh: inactive; pPAFAH FP conf: inactive

Results for Cc1ccc(-c2cc(C(=O)Nc3ccc(S(=O)(=O)Nc4ncccn4)cc3)c3ccccc3n2)cc1 ?
PAFAH1B2 FP inh: inactive; pPAFAH FP inh: inactive; DSG3 Ab inh: inactive; PAFAH1B3 FP inh: inactive; PAFAH2 inh: inactive; PfM18AAP inh: inactive

How did COc1ccc(Cl)cc1C(=O)O/N=C(\N)c1ccc(Cl)cc1 do in these assays?
PAFAH1B2 FP inh: inactive; pPAFAH FP inh: inactive; DSG3 Ab inh: inactive; PAFAH1B3 FP inh: inactive; PAFAH2 inh: inactive; PfM18AAP inh: inactive

Results for Cc1cc(C)c(NC(=O)COC(=O)c2ccncc2)c(C)c1 ?
PAFAH1B2 FP inh: inactive; pPAFAH FP inh: inactive; DSG3 Ab inh: inactive; PAFAH1B3 FP inh: inactive; PAFAH2 inh: inactive

How did COc1ccccc1CCC(=O)NNC(=O)Cn1nc(C)cc1C do in these assays?
DSG3 Ab inh: inactive

What do the screens show for `CN(Cc1ccccc1)C(=O)CN1C(=O)NC(C)(c2ccc(Cl)cc2)C1=O` (configuration not stated)?
PAFAH1B2 FP inh: inactive; pPAFAH FP inh: inactive; DSG3 Ab inh: inactive; PAFAH1B3 FP inh: inactive; PAFAH2 inh: inactive; PfM18AAP inh: inactive

How did Cc1cc(C)cc(C(=O)NCC(=O)OCC(=O)N2CCCC2)c1 do in these assays?
DSG3 Ab inh: inactive

How did CC1CCC(NC(=O)c2nc(Cn3ccc([N+](=O)[O-])n3)no2)CC1 (configuration not stated) do in these assays?
PAFAH1B2 FP inh: inactive; pPAFAH FP inh: inactive; DSG3 Ab inh: inactive; PAFAH1B3 FP inh: inactive; PAFAH2 inh: inactive; PfM18AAP inh: inactive

Results for O=C(NNC(=S)Nc1ccc(Cl)c(Cl)c1)c1ccccn1 ?
PAFAH1B2 FP inh: inactive; pPAFAH FP inh: 37; DSG3 Ab inh: inactive; PAFAH1B3 FP inh: inactive; PAFAH2 inh: inactive; PfM18AAP inh: inactive; pPAFAH FP conf: 51
